We go through 38 molecules from PubChem BioAssay (EPA / NIEHS).

Where a structure was tested more than once in an assay, its records may differ in their call. Active and inactive are the calls of the source. The calls were made as follows: active = hit-call score of the fitted dose curve at least 0.9, where 1 is the maximum; inactive = score below 0.9.

Read-out in the test: Epidermal growth factor receptor (EGFR), EGFR (gene 1956)
The experiment in a line: BSK_hDFCGF_EGFR: BioMAP Diversity Plus: hDFCGF Assay for Epidermal growth factor receptor (EGFR) Biomarker Activity (AID 2283057). Conditions: primary human foreskin fibroblasts; actives raise or lower the signal. The method, then: BSK_hDFCGF is a cell-based, multiplexed-readout assay that uses foreskin fibroblast, a human skin primary cell, with measurements taken at 24 hours after chemical dosing in a 96-well plate.BSK_hDFCGF_EGFR is an assay component measured in the BSK_hDFCGF assay. It measures EGFR antibody related to regulation of gene expression using ELISA technology.Data from the assay component BSK_hDFCGF_EGFR was analyzed into 1 assay endpoint. This assay endpoint, BSK_hDFCGF_EGFR, was analyzed with bidirectional fitting relative to DMSO as the negative control and baseline of activity. Using a type of binding reporter, gain or loss-of-signal activity can be used to understand changes in the signaling as they relate to the gene EGFR. Furthermore, this assay endpoint can be referred to as a primary readout, because this assay has produced multiple assay endpoints where this one serves a signaling function. To generalize the intended target to other relatable targets, this assay endpoint is annotated to the kinase intended target family, where the subfamily is receptor tyrosine kinase.
The levels of cell surface (or secreted, indicated by the prefix "s") biomarker endpoints were measured by ELISA. Overt cytotoxicity to cells in confluent adherent cultures (all systems other than the BT system) was assessed by measuring total protein levels using sulforhodamine B (SRB) staining in parallel cultures at the time of biomarker measurements, indicated as SRB endpoints. For proliferation assays for adherent cell types, individual cell types are cultured at sub-confluence and relative cell numbers quantified by SRB staining at time points optimized for each system (48 h: 3C and CASM3C systems; 72 h: BT and HDF3CGF systems; 96 h: SAg system). SRB was performed by staining cells with 0.1% SRB after fixation with 10% TCA and reading wells at 560 nm.Viability and proliferation of PBMC (T cells) was quantified by Alamar Blue reduction for the SAg and BT systems. For PBMC viability (referred to as PBMC Cytotoxicity within the assay endpoint names), cells were plated (75,000/well in a 96-well plate) and then chemical samples added for 1 h before addition of activators, SEB and TSST-1 (20 ng/mL final concentration each). Cells were incubated for 90 h. Then, Alamar Blue (20 uL/well) (Invitrogen, Cat DAL1100) was added for 6 h, and the plates were read with a fluorescence microplate reader at 546/580 nm (excitation/emission). For PBMC proliferation, cells were plated and activated as above but incubated for only 16 h prior to addition of Alamar Blue. Plates were read after 6 h.
Take `C[C@]12CC[C@@H]3c4ccc(O)cc4CC[C@H]3[C@@H]1C[C@@H](O)[C@@H]2O`: the result was inactive.
In the case of `O=C(O)C(F)(F)OC(F)(F)C(F)(F)OC(F)(F)C(F)(F)OC(F)(F)C(F)(F)C(F)(F)C(F)(F)F`, the outcome was inactive.
`CS(=O)(=O)c1ccc([C@@H](CC2CCCC2)C(=O)Nc2cnccn2)cc1Cl`: the outcome was inactive.
Broadly, the AC50 is the concentration giving half of the maximal activity seen. As to `CCCCCc1ccc(O)cc1`, the AC50 was 29.9 µM (active).
Consider `CCCCCCCCCCCCCCCCCC[N+](C)(C)Cc1ccccc1`, for which the result was inactive.
On to `CC[N+](CC)(CC)Cc1ccccc1`, for which the result was inactive.
Still for that read-out and setting: as for `C=COC(=O)C(C)(C)CCCCCC`, the entry is “inactive”; as for `CN(C)CCOC(c1ccccc1)c1ccccc1`, “inactive”; as for `O=C1c2ccc(O)c(O)c2C(=O)c2c(O)ccc(O)c21`, “inactive”.
For the molecule `CCCCCCCCCCCCOS(=O)(=O)O`, the AC50 was 20 µM (active).
Turning to `O=S(=O)(O)C(F)(F)C(F)(F)C(F)(F)C(F)(F)C(F)(F)C(F)(F)C(F)(F)C(F)(F)C(F)(F)C(F)(F)F`, the outcome was inactive.
The same measure, in the same setting: as for `CCCCC(CC)C(=O)OCCOCCOCCOCCOC(=O)C(CC)CCCC` (stereo not given), the entry is “inactive”.
Take `Cc1[nH]nc2c1N=C(c1ccccc1Cl)c1cc([N+](=O)[O-])ccc1N2`: the concentration at half-maximal activity (AC50) was 20 µM (active).
In the case of `CCCCc1oc2ccccc2c1C(=O)c1cc(I)c(OCCN(CC)CC)c(I)c1`, the result was inactive.
Regarding `Cc1cccc2c1ccc1ccccc12`, the result was inactive.
On the same count and under the same terms, as for `C=CC(=O)OCCC(F)(F)C(F)(F)C(F)(F)C(F)(F)C(F)(F)C(F)(F)C(F)(F)C(F)(F)F`, the entry is “inactive”.
In the case of `O=P(O)(O)CCC(F)(F)C(F)(F)C(F)(F)C(F)(F)C(F)(F)C(F)(F)C(F)(F)C(F)(F)F`, the outcome was inactive and the AC50 is 29 µM (active).
Consider `CCCCC(CC)C(=O)O` (stereo not given), for which the outcome was inactive.
The same measure, in the same setting: to `COC1=CC(=O)C[C@@H](C)[C@]12Oc1c(Cl)c(OC)cc(OC)c1C2=O` belongs “inactive”; to `CC(C)(C)c1ccc(O)c(O)c1`, “inactive”.
Same read-out and setting: as for `O=C(O)CCC(F)(F)C(F)(F)C(F)(F)C(F)(F)C(F)(F)F`, the entry is “inactive”.
For `Oc1c(Cl)cc(Cl)cc1Sc1cc(Cl)cc(Cl)c1O`, the outcome was inactive and the AC50 was 0.236 µM (active).
Consider `OCCN1CN(CCO)CN(CCO)C1`, for which the outcome was inactive.
In the case of `CC(=O)Nc1ccc(O)cc1`, the outcome was inactive.
On the same count and under the same terms, to `OCC(CO)(CBr)CBr` belongs “inactive”.
Regarding `O=C(c1ccccc1)c1ccccc1`, the result was inactive.
On the same count and under the same terms, as for `O=C1NS(=O)(=O)c2ccccc21`, the entry is “inactive”.
As for `CN(CCO)S(=O)(=O)C(F)(F)C(F)(F)C(F)(F)C(F)(F)C(F)(F)C(F)(F)C(F)(F)C(F)(F)F`, the result was inactive.
On the same count and under the same terms, to `C=CC(=C)CC/C=C(\C)CCC=C(C)C` belongs “inactive”; to `O=C(NO)c1ccccc1`, “inactive”; to `CCC(C)c1ccccc1O` (stereo not given), “inactive”.
With `O=C(CCCN1CCC(O)(c2ccc(Cl)cc2)CC1)c1ccc(F)cc1`, the result was inactive.
`O=P(O)(O)CCC(F)(F)C(F)(F)C(F)(F)C(F)(F)C(F)(F)C(F)(F)F`: the result was inactive.
In the case of `N=C(N)c1ccc(OCCCCCOc2ccc(C(=N)N)cc2)cc1`, the AC50 was 29.1 µM (active).
As for `O=C(O)CCC(F)(F)C(F)(F)C(F)(F)C(F)(F)C(F)(F)C(F)(F)F`, the outcome was inactive.
`CCOC(=O)CN[C@@H](C(=O)N1CC[C@H]1C(=O)NCc1ccc(/C(N)=N/O)cc1)C1CCCCC1`: the result was inactive.
Take `COc1cc(OC)nc(NC(=O)NS(=O)(=O)Nc2ccccc2C(=O)N(C)C)n1`: the outcome was inactive.
Regarding `CN(Cc1cnc2nc(N)nc(N)c2n1)c1ccc(C(=O)N[C@@H](CCC(=O)O)C(=O)O)cc1`, the outcome was inactive.
